Experiment in all cases: DAPPL (digital affinity profiling via proximity ligation, sequencing); 10 mM Tris-HCl pH 7.5, 50 mM NaCl, 1 mM DTT, 4% glycerol, room temperature, 30 min; GST-TFs on glutathione beads, 16-mer random dsDNA library, 0.1% formaldehyde crosslink after washing; high values mean tight binding
For assay [1], the target named is T1, FEV (Homo sapiens, UniProt Q99581 1-238).
T1 sequence: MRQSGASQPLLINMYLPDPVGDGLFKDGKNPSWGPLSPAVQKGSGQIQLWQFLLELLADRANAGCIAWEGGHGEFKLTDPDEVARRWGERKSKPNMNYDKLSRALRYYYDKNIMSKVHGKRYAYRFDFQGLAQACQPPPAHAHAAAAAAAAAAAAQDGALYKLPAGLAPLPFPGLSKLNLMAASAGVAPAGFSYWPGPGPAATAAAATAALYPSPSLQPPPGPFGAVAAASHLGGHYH
The following applies: protein: recombinant; tags: N-terminal GST; dsDNA, one strand shown. Summed up:
(§1)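 Pools were built from human transcription factors expressed in yeast as GST fusions, captured on glutathione beads and DNA-barcoded, along with a tag-only sample. Incubation with 200 nmole of a 16-mer random double-stranded DNA library lasted 30 min at room temperature in Tris/NaCl/DTT/glycerol buffer, and was followed by washing, 0.1% formaldehyde crosslinking, proximity ligation, PCR amplification and Illumina NextSeq500 sequencing. Binding signal is the quotient of each hexamer's read frequency for a factor and its frequency for the tag-only sample.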

Assay [2] addresses ETV5 (Homo sapiens, UniProt P41161 1-510). As to conditions: protein: recombinant; tags: N-terminal GST; dsDNA, one strand shown. Summed up:
as §1

In assay [3] the target is HSF1 (Homo sapiens, UniProt Q00613 1-529). As to conditions: protein: recombinant; tags: N-terminal GST; chain copies: 3; dsDNA, one strand shown. Summed up:
as §1

Assay [4] concerns the target T2, SPIC (Homo sapiens, UniProt Q8N5J4 1-248).
T2 sequence: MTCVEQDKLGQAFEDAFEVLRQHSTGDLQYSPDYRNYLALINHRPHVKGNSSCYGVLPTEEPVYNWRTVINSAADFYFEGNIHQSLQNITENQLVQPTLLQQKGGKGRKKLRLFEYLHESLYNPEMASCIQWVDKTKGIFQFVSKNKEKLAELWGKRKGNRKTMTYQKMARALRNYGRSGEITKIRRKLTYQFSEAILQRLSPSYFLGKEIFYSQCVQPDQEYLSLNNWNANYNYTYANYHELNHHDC
The following applies: protein: recombinant; tags: N-terminal GST; dsDNA, one strand shown. Summed up:
as §1

In assay [5] the target is ELF4 (Homo sapiens, UniProt Q99607 1-663). The following applies: protein: recombinant; tags: N-terminal GST; dsDNA, one strand shown. A digest of the protocol: as §1
Chain of ELF4 (Q99607 whole entry): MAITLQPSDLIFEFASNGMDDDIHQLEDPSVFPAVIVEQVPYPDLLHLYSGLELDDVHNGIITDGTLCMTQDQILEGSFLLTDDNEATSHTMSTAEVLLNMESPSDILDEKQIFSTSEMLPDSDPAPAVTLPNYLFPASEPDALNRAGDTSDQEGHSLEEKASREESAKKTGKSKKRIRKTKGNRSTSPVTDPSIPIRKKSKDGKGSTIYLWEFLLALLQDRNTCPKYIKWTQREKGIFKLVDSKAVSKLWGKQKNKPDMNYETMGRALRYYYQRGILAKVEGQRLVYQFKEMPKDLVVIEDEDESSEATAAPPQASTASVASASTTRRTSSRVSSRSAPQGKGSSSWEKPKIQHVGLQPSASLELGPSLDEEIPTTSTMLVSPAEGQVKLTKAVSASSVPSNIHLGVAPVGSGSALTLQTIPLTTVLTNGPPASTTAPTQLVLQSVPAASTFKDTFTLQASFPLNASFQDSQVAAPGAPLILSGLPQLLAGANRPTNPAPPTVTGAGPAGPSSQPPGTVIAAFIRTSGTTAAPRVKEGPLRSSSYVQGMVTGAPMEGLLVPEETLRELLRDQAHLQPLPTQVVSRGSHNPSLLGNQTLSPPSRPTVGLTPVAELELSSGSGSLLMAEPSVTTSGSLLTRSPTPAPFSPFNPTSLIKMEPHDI
Assay [6] concerns the target T3, ELK4 (Homo sapiens, UniProt P28324-2 1-405).
T3 sequence: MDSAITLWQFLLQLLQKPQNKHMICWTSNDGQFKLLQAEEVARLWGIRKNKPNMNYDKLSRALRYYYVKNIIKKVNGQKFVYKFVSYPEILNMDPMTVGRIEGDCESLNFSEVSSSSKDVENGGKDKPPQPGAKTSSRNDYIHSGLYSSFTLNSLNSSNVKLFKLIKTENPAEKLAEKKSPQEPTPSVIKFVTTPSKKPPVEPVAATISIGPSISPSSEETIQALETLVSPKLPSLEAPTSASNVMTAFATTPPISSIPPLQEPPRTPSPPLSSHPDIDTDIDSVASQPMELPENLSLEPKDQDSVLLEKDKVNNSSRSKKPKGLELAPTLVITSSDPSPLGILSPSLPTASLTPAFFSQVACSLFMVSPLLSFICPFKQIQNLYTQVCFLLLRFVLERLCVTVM
As to conditions: protein: recombinant; tags: N-terminal GST; dsDNA, one strand shown. A digest of the protocol:
as §1

Assay [7] deals with T4, ETV2 (Homo sapiens, UniProt O00321 1-342).
T4 sequence: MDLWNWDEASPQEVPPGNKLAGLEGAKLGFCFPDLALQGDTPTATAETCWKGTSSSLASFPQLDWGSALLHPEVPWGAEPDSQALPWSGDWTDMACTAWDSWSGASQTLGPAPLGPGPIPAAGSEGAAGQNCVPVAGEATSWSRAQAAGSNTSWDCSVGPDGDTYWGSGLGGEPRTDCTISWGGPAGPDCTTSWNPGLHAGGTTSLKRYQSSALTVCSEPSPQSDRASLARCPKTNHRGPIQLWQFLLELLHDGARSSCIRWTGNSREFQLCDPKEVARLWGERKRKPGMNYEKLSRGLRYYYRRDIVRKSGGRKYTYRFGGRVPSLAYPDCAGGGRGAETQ
The following applies: protein: recombinant; tags: N-terminal GST; dsDNA, one strand shown. A digest of the protocol:
as §1

For assay [8], the target named is T5, ELF3 (Homo sapiens, UniProt P78545 1-371).
T5 sequence: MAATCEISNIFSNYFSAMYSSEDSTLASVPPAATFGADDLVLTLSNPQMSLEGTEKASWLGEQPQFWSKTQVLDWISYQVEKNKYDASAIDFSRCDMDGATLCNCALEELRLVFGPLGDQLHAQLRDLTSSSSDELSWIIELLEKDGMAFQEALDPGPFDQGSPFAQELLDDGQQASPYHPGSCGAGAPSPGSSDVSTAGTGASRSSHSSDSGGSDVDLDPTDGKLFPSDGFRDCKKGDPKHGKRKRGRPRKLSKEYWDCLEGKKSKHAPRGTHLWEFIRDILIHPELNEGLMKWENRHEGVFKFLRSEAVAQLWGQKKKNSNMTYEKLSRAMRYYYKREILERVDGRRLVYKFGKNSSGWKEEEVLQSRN
As to conditions: protein: recombinant; tags: N-terminal GST; dsDNA, one strand shown. Summed up:
as §1

The target of assay [9] is CRX (Homo sapiens, UniProt O43186 1-299). The following applies: protein: recombinant; tags: N-terminal GST; dsDNA, one strand shown. Summed up:
as §1

In assay [10] the target is ETV1 (Homo sapiens, UniProt P50549 1-477). The following applies: protein: recombinant; tags: N-terminal GST; dsDNA, one strand shown. A digest of the protocol:
as §1

Assay [11] addresses T6, ERF (Homo sapiens, UniProt P50548 1-548).
T6 sequence: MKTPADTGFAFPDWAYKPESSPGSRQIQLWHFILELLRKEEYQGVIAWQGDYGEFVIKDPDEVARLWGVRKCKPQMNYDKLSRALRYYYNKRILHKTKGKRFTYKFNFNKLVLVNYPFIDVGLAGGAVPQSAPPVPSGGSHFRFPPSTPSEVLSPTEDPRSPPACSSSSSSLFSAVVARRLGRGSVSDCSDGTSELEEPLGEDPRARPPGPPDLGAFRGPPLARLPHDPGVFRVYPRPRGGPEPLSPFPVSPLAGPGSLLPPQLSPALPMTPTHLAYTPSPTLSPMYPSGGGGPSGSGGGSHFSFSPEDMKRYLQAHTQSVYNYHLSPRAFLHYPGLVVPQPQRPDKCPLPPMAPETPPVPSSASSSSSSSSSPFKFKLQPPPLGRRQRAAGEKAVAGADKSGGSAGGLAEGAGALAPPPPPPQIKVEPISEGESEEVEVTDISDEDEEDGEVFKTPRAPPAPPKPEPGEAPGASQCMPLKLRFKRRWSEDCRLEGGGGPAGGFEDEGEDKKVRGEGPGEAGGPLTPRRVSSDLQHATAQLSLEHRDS
As to conditions: protein: recombinant; tags: N-terminal GST; dsDNA, one strand shown. Summed up:
as §1

Assay [12] addresses T7, ETV3L (Homo sapiens, UniProt Q6ZN32 1-361).
T7 sequence: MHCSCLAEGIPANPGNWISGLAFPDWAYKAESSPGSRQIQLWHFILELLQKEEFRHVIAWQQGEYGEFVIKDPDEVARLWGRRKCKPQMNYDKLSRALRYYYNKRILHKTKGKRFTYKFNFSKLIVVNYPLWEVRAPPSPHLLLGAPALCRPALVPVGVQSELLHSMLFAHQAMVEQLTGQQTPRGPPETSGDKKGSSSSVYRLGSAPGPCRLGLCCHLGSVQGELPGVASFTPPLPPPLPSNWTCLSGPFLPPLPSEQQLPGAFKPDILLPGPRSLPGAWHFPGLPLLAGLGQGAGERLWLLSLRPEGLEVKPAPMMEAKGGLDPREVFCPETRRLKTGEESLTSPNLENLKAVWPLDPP
As to conditions: protein: recombinant; tags: N-terminal GST; dsDNA, one strand shown. Summed up: as §1

Assay [13] addresses T8, ETS2 (Homo sapiens, UniProt P15036 1-469).
T8 sequence: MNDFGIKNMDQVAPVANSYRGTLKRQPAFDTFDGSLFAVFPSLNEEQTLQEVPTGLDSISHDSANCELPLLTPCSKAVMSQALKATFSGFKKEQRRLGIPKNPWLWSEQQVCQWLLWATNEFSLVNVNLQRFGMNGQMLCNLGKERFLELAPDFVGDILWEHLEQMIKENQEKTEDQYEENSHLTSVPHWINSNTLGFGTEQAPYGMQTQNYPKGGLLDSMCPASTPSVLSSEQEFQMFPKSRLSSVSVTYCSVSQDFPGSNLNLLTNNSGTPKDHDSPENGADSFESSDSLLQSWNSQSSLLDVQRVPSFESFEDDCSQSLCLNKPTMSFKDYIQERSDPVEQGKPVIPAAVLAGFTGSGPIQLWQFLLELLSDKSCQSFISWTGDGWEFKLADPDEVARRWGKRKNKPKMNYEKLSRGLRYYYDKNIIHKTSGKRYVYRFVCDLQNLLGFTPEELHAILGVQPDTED
As to conditions: protein: recombinant; tags: N-terminal GST; dsDNA, one strand shown. A digest of the protocol:
as §1

In assay [14] the target is T9, SPDEF (Homo sapiens, UniProt O95238 1-335).
T9 sequence: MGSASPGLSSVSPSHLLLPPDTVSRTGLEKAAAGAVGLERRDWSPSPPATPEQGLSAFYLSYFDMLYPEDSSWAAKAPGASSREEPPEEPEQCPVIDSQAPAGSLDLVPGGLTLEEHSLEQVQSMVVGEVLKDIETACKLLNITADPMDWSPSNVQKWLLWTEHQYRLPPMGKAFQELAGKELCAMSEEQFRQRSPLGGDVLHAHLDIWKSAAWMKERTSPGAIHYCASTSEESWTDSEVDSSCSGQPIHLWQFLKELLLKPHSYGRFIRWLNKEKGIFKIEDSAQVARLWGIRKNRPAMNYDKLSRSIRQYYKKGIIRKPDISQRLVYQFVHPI
The following applies: protein: recombinant; tags: N-terminal GST; dsDNA, one strand shown. A digest of the protocol:
as §1

The target in assay [15] is T10, ETV7 (Homo sapiens, UniProt Q9Y603 1-341).
T10 sequence: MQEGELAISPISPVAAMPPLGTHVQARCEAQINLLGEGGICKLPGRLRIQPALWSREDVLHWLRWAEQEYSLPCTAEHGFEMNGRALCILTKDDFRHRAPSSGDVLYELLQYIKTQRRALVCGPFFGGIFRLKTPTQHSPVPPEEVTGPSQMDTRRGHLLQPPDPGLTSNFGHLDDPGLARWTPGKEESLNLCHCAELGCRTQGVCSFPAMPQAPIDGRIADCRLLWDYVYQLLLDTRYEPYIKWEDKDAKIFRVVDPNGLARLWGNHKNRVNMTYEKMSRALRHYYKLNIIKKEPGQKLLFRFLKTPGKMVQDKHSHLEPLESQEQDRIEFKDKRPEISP
As to conditions: protein: recombinant; tags: N-terminal GST; dsDNA, one strand shown. Summed up: as §1

In assay [16] the target is T11, ELF5 (Homo sapiens, UniProt Q9UKW6-2 1-255).
T11 sequence: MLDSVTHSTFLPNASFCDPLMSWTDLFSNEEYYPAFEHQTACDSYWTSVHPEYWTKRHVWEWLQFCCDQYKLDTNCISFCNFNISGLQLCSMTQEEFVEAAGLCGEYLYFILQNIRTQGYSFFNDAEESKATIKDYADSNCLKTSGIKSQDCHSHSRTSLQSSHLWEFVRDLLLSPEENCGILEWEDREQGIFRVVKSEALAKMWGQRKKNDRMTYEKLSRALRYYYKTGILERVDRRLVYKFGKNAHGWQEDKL
The following applies: protein: recombinant; tags: N-terminal GST; dsDNA, one strand shown. Summed up: as §1

Assay [17] addresses T12, ETV3 (Homo sapiens, UniProt P41162-2 1-143).
T12 sequence: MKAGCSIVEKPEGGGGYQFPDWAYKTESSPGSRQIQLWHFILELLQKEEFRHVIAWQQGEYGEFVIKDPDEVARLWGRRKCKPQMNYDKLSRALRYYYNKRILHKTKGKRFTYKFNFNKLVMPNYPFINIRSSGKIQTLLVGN
The following applies: protein: recombinant; tags: N-terminal GST; dsDNA, one strand shown. A digest of the protocol:
as §1

In assay [18] the target is ETV6 (Homo sapiens, UniProt P41212 1-452). As to conditions: protein: recombinant; tags: N-terminal GST; dsDNA, one strand shown. Summed up:
as §1

Chain of ETV6 (P41212 whole entry): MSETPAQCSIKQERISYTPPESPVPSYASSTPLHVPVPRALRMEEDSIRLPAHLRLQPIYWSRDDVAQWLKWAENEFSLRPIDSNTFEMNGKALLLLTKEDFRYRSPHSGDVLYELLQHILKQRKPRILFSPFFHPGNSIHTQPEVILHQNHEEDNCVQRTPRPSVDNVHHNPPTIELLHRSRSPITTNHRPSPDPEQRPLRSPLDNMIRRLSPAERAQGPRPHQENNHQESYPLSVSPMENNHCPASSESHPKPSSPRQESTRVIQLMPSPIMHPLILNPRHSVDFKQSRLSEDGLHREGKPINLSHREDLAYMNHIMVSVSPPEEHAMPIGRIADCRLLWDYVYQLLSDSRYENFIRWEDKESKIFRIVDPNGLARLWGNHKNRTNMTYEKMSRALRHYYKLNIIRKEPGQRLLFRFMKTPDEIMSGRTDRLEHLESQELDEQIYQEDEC
Chain of ETV1 (P50549 whole entry): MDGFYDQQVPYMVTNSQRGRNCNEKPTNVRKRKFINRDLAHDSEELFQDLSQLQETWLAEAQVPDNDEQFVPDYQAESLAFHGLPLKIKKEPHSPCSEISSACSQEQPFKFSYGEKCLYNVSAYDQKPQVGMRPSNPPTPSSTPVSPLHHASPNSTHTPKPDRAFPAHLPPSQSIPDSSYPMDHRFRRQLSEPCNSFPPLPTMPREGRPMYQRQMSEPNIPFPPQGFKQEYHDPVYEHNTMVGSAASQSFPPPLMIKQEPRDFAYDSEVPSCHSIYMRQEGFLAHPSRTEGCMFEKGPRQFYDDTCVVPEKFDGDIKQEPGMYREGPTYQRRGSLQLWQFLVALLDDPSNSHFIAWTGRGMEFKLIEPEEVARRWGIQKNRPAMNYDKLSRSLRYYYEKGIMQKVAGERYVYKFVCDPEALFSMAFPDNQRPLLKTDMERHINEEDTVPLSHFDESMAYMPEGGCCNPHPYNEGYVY
Chain of HSF1 (Q00613 whole entry): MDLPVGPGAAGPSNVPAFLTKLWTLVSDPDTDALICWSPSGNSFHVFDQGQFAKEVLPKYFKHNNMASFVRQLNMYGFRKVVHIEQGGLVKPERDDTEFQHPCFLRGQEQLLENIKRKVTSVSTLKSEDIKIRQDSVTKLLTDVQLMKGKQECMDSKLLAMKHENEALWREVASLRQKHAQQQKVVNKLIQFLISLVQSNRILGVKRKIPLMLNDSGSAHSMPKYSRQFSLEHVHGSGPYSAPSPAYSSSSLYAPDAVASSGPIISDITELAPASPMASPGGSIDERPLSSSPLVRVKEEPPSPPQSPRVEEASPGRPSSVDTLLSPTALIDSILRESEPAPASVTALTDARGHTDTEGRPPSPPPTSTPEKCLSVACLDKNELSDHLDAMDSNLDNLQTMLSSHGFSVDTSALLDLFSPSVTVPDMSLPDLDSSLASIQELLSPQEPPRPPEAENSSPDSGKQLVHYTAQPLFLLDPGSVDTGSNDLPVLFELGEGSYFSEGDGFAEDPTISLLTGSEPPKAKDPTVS
Chain of ETV5 (P41161 whole entry): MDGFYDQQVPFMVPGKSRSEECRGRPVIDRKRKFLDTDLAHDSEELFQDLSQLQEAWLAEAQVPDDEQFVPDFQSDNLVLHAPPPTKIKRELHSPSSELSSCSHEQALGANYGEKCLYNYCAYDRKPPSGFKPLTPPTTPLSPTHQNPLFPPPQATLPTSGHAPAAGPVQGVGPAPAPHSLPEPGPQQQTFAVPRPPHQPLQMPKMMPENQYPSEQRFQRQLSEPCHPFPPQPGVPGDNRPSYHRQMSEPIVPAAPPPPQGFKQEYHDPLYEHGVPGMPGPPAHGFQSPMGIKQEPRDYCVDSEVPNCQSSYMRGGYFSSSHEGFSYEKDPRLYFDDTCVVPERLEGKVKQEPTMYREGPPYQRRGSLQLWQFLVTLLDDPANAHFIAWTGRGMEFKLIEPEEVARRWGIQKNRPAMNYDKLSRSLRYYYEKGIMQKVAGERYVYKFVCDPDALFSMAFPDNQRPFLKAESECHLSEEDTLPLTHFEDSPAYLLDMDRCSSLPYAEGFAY
Chain of CRX (O43186 whole entry): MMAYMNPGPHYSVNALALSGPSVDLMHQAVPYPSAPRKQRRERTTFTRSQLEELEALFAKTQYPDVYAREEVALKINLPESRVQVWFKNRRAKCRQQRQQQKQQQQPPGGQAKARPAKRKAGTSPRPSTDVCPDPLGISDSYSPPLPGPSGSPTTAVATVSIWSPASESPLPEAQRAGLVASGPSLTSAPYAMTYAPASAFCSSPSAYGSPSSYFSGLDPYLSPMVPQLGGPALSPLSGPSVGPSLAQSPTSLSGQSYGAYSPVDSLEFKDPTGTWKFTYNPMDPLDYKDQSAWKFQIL

As to TTGTTA, the binding signal in assay [1] is 1.3 fold enrichment (6-mer frequency, TF over GST control); in [2], 1.31 fold enrichment (6-mer frequency, TF over GST control); in assay [3] it was 1.34 fold enrichment (6-mer frequency, TF over GST control); in [4], 1.31 fold enrichment (6-mer frequency, TF over GST control); in [5], 1.32 fold enrichment (6-mer frequency, TF over GST control); in [6], 1.47 fold enrichment (6-mer frequency, TF over GST control). Moreover, the binding signal is 1.35 fold enrichment (6-mer frequency, TF over GST control) in [7]; 1.08 fold enrichment (6-mer frequency, TF over GST control) in assay [8]; 1.61 fold enrichment (6-mer frequency, TF over GST control) in [9]; 1.35 fold enrichment (6-mer frequency, TF over GST control) in [10]; 1.28 fold enrichment (6-mer frequency, TF over GST control) in [11]; 1.35 fold enrichment (6-mer frequency, TF over GST control) in assay [12]. Besides, the binding signal in assay [13] was 1.34 fold enrichment (6-mer frequency, TF over GST control); in [14], 1.26 fold enrichment (6-mer frequency, TF over GST control); in assay [15] it was 1.35 fold enrichment (6-mer frequency, TF over GST control); in [16], 1.29 fold enrichment (6-mer frequency, TF over GST control); in assay [17], 1.3 fold enrichment (6-mer frequency, TF over GST control); in [18], 1.33 fold enrichment (6-mer frequency, TF over GST control).
